Most compounds without a hit are left out; they make up all but 0.47% or so of the library.
UDG counterscr: UDG inhibition counter-screen | FRET deamination/UDG coupled assay, UDG read, 4 h | Potency, µM (highest dose often 115 µM), without a hit: at the top dose activity change, negative = inhibition, most hits filed as inhibitors | 91,000 tested, 0.14% active | AID 1347430; further: nearly all actives have a fitted effect of over 65% in size
AID inhibitor: inhibitors of human activation induced cytidine deaminase. AID deamination FRET fluorescence, UDG-coupled, 4 h. Potency, µM (top dose mostly 115 µM), hits mostly inhibitors. 91,000 tested, 0.32% active. AID 1347428; further: nearly all actives have a fitted effect of over 25% in size
Active calls of the source: *; i = inactive; u = inconclusive; [ ] = another dose, or the depositor's remark. The call rests on the fitted dose curve; in most records, active means well fitted curve in the direction sought with a large enough effect; inconclusive means small, poorly fitted or top-dose-only effect, or another doubt; inactive means no such curve, though single readings can be large; an effect the other way counts as inactive or inconclusive. On the % scale 0 is the no-effect control and ±100 the full control effect; potency means the concentration at half of the fitted maximal effect.

SMILES	UDG counterscr	AID inhibitor
CCCCC/C=C\C/C=C\C/C=C\C/C=C\CCCC(=O)NCC(=O)O	7.2%	79.4µM*
COc1ccc(C(CN(C)C)C2(O)CCCCC2)cc1 (stereo not drawn)	-2.2%	i
CN(C)CCNc1ccc([N+](=O)[O-])c2cccnc12	-0.9%	i
COc1ccc(-c2nn3c(=O)cc(CN4CCN(C(=O)COc5ccc(F)cc5)CC4)nc3s2)cc1	-25.3%	i
Cc1cccc(-n2nnnc2C2(N3CCCCC3)CCCCC2)c1	-1.9%	i
CC(=O)OC1CCC2(C=O)[C@H]3CCC4(C)C(C5=CC(=O)OC5)CCC4(O)[C@@H]3CCC2(O)C1 (stereo partly drawn)	-0.9%	i
NC(Cc1cc(O)c(O)cc1O)C(=O)O (stereo not drawn)	-2.1%	14.1µM*
OCC#CC[N+]1(CC#Cc2ccccc2)CCOCC1	5.1%	i
Cc1ccc(-n2c(/C=C\c3ccc(F)cc3)nc3ccccc3c2=O)cc1Cl	89.1µM*	u

Screening data from PubChem.
